Experimental findings from PubChem BioAssay AID1851 (National Center for Advancing Translational Sciences (NCATS), 2009) are described below.

Structures are written as SMILES. Screen size: about 16,000 compounds; about 4,000 (25%) were called active. About 26% were inconclusive and are not listed. The call rests on the fitted dose curve; in most records, active means well fitted curve in the direction sought with a large enough effect; inconclusive means small, poorly fitted or top-dose-only effect, or effect the other way; inactive means no such curve, though single readings can be large or run the other way. Only a sample is shown.

The term AC50 denotes the midpoint of the concentration-response curve, whichever way the signal moves.
On the % scale 0 is the no-effect control and ±100 the full control effect.

The target of the experiment is Cytochrome P450 2C9 (Homo sapiens) (UniProt P11712). Briefly: Cytochrome panel assay with activity outcomes. The note with it: recombinant CYP, pro-luciferin dealkylation, luminescence, p450-cyp2c9; series mostly up to 57.1 µM; activity, negative = inhibition: at the top concentration.
Cytochrome P450 2C9 (Homo sapiens), sequence (P11712 whole entry, looked up): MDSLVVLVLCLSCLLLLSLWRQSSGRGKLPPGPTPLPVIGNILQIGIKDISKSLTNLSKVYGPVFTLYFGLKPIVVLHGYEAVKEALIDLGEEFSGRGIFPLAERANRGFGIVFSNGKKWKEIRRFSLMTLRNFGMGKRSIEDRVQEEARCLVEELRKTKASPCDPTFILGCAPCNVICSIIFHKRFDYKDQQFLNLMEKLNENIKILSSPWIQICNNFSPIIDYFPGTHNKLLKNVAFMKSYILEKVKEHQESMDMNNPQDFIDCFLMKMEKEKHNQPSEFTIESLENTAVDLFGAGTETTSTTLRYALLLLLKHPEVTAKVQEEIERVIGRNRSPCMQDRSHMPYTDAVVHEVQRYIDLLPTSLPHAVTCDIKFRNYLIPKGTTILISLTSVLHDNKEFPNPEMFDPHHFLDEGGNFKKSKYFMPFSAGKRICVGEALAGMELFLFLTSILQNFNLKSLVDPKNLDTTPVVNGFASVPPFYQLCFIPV
For the molecule `CC(=O)c1cc(C)ccc1OC(=O)CCN1C(=O)C2C3c4ccccc4C(c4ccccc43)C2C1=O` (stereo not given), the “activity, negative = inhibition” value is -22.5% (inactive).
Consider `O=C(NNC(=S)NC(=O)c1cccnc1)c1ccccc1`, for which the AC50 is 5.62 µM (active).
`CCCN1CCN(C(=O)CN2C(=O)CC(C)(C)S(=O)(=O)c3ccccc32)CC1`: the “activity, negative = inhibition” value is -26.4% (inactive).
As to `CCC(=O)Nc1ccc2c(c1)C(=O)c1ccccc1C2=O`, the concentration at half-maximal activity (AC50) was 3.16 µM (active).
Regarding `Cn1cc(-c2nc3cnc(N4CCNCC4)nc3n(C3CC3)c2=O)c2ccccc21`, the AC50 is 3.98 µM (active).
For the molecule `CO[C@@H]1COC(=O)[C@H]2CCCN2C(=O)[C@@H](C)COC(=O)C/C=C\[C@H]1C`, the activity, negative = inhibition was 14.2% [at 11.4 µM] (inactive).
On the same count and under the same terms, next, `CC1CCC(C(=O)O)([C@H](Br)C(=O)O)CC1` (stereo not given in full): -6.22% [at 11.4 µM] (inactive).
On the same count and under the same terms, the figure for `CN1CCN(c2ncncc2-c2cccnc2)CC1` is -10.3% [at 2.29 µM] (inactive).
With `Cc1ccc(C(=O)NC(=S)Nc2ccc(S(=O)(=O)N3CCN(C)CC3)cc2)cc1`, the AC50 is 14.1 µM (active).
For `NC(=S)N/N=C/c1ccccc1OCc1cccc(Cl)c1`, the AC50 was 1.58 µM (active).
For the molecule `O=c1[nH]c(SCc2c(Cl)c(Cl)c(Cl)c(Cl)c2Cl)nc(=S)[nH]1`, the AC50 was 1.26 µM (active).
For the molecule `c1nc(NC2CC2)c2cc(-c3ccoc3)ccc2n1`, the activity, negative = inhibition is -5.58% [at 2.29 µM] (inactive).
`N=C(N)[C@H](N=Nc1ccccc1)C(N)=O`: the “activity, negative = inhibition” value is -7.82% [at 11.4 µM] (inactive).
Still for that read-out and setting: next, `c1ccc(CCN2CCN=C2Cc2ccccc2)cc1`: -8.28% [at 11.4 µM] (inactive).
On the same count and under the same terms, the figure for `COc1ncc2nc(-c3cc(F)cc(F)c3)c(=O)n(CCC#N)c2n1` is -11.8% (inactive); for `S=C(Nc1cccc(Cl)c1)NC1CCCCC1` it is 8.71% (inactive).
With `CC(=O)NNC(=O)C(O)(c1ccccc1)c1ccccc1`, the “activity, negative = inhibition” value is -3.75% (inactive).
As for `O=C(c1ccco1)N1CCC[C@@]2(CCN(c3cccc(-c4ccccc4)c3)C2)C1`, the concentration at half-maximal activity (AC50) is 5.01 µM (active).
On to `O=S(=O)(c1ccccc1)N1CCCC1c1nc2ccccc2s1` (stereo not given), for which the concentration at half-maximal activity (AC50) is 12.6 µM (active).
On the same count and under the same terms, the figure for `CCCCn1cnc2c(cnn2-c2ccc(F)cc2)c1=O` is 11.2 µM (active); for `O=c1/c(=C\c2ccc(O)cc2)sc2n1C(c1ccccc1)C(c1ccccc1)=NN=2` (stereo not given) it is 3.55 µM (active).
In the case of `O=c1c2c(n3cnnc3n1-c1ccccc1)-c1ccccc1CC21CCCCC1`, the “activity, negative = inhibition” value is -19.1% (inactive).
On the same count and under the same terms, the figure for `CC(C)NC(=O)N1CCCC2(CCN(C(=O)c3cccc(F)c3)CC2)C1` is 24.4% (inactive).
Still for that read-out and setting: the figure for `COc1ccccc1CNc1ncncc1-c1cccc(NS(C)(=O)=O)c1` is -27.7% [at 2.29 µM] (inactive); for `c1cc(NNc2cccc(-c3nn[nH]n3)c2)cc(-c2nn[nH]n2)c1` it is -4.17% [at 11.4 µM] (inactive).
Consider `Cc1ccc(/C(N)=N/OC(=O)Cc2cccs2)cc1`, for which the AC50 is 7.08 µM (active).
As to `O=C(OCC1CC(c2ccccc2)=NO1)c1ccc(Cl)cc1` (stereo not given), the “activity, negative = inhibition” value was -26.7% (inactive).
For the molecule `CCNc1ncc2nc(-c3ccc(Cl)cc3)c(=O)n(C[C@H]3CCCO3)c2n1`, the “activity, negative = inhibition” value is -1.79% (inactive).
Take `Cc1cccc(C)c1NC(=O)C[N+](C)(C)C`: the “activity, negative = inhibition” value was -10.4% (inactive).
As to `CN(C)C(=O)CCc1nc(-c2ccc(C(C)(C)C)cc2)no1`, the “activity, negative = inhibition” value is -13.8% (inactive).
On the same count and under the same terms, next, `CCNc1ncc2nc(C)c(=O)n(Cc3cccs3)c2n1`: -3.88% (inactive).
The same measure, in the same setting: the figure for `COc1cccc(-c2cc(NCc3ccccc3)ncn2)c1` is -1.27% [at 2.29 µM] (inactive).
As to `CCCC(=O)Nc1c2c(nn1-c1ccc(C)cc1C)CSC2`, the half-maximal activity concentration (AC50) was 14.1 µM (active).
With `Cc1ccccc1-c1ccc2ncnc(N3CCNCC3)c2c1`, the activity, negative = inhibition was 4.82% [at 2.29 µM] (inactive).
Turning to `CC(=O)NCCC(=O)Nc1sc2c(c1-c1nc3ccccc3[nH]1)CCCC2`, the concentration at half-maximal activity (AC50) was 11.2 µM (active).
Regarding `NCCSc1nc2ccccc2s1`, the AC50 was 1.58 µM (active).
On to `O=C(CSC1CC(=O)N(CC(c2ccccc2)c2ccccc2)C1=O)Nc1ccc(Cl)cc1` (stereo not given), for which the AC50 was 3.98 µM (active).
As for `Cn1c(=O)c2c(ncn2C[C@@H](O)CO)n(C)c1=O`, the activity, negative = inhibition was -18.6% [at 25.6 µM] (inactive).
With `c1ccc2sc(SCCSc3nc4ccccc4s3)nc2c1`, the “activity, negative = inhibition” value was 23.1% [at 11.4 µM] (inactive).
`CC1CN(C(=O)COc2ncnc3ccccc23)CC(C)O1` (stereo not given): the “activity, negative = inhibition” value was -10.4% (inactive).
On the same count and under the same terms, next, `COc1ccc(S(N)(=O)=O)cc1C(=O)NCCCN1CCN(c2ccc(C)cc2)CC1`: -17.8% (inactive).
With `Cc1nc2cnc(Oc3cccc(Cl)c3)nc2n(C[C@H]2CCCO2)c1=O`, the “activity, negative = inhibition” value was -12.1% (inactive).
The same measure, in the same setting: the figure for `CN(Cc1ccco1)c1ncnc2ccc(-c3ccccc3C#N)cc12` is -18.9% [at 2.29 µM] (inactive).
With `S=C(Nc1ccccc1)Nc1ccccc1C#Cc1ccccc1`, the half-maximal activity concentration (AC50) was 3.98 µM (active).
Take `O=C(CC(NS(=O)(=O)c1ccc(Cl)cc1)c1ccco1)NCc1ccco1` (stereo not given): the half-maximal activity concentration (AC50) was 10 µM (active).
As for `CCOC(=O)C1CCCN(C(=O)c2sc3nc(-c4ccc(OC)cc4)cn3c2C)C1` (stereo not given), the AC50 is 4.47 µM (active).
Consider `CCCn1nc(Oc2nc(NCC)nc(NCC)n2)ccc1=O`, for which the “activity, negative = inhibition” value is -26.2% (inactive).
Take `CN=C1N[C@H](c2ccccc2)N(c2ccccc2)S1`: the “activity, negative = inhibition” value was -0.499% (inactive).
Still for that read-out and setting: the figure for `CNc1ncncc1-c1ccccc1OC` is 6.03% [at 2.29 µM] (inactive).
Consider `C[C@](N)(C(=O)O)c1ccc(-c2nn[nH]n2)cc1`, for which the “activity, negative = inhibition” value was -10.9% (inactive).
Same read-out and setting: next, `COCCNc1ncnc2ccc(-c3ccoc3)cc12`: 0.323% [at 2.29 µM] (inactive).
Regarding `COC(=O)[C@@]1(Cc2ccc(F)cc2)[C@H]2c3cc(C(=O)N4CCCC4)n(Cc4ccc(OC(F)(F)F)cc4)c3C[C@H]2CN1C(=O)c1ccccc1`, the AC50 is 6.31 µM (active).
As for `COc1ccc(CNC(=O)c2csc(Cc3ccc(Cl)cc3)n2)cc1`, the AC50 is 3.98 µM (active).
On the same count and under the same terms, the entry for `CSC(N)=NCCC[C@@H](N)C(=O)O` is “inactive”; for `CC(C)(C)NS(=O)(=O)c1ccc(NC(=O)NC2CCCCC2)cc1` it is 20 µM (active).
Still for that read-out and setting: the figure for `N=C1/C(=C\c2ccc(SCc3ccco3)o2)C(=O)N=C2SC=NN12` is 0.447 µM (active).
`CCSC1=C(C#N)C2(CCCCC2)C(C#N)=C(N)N1`: the AC50 is 2.82 µM (active).
The same measure, in the same setting: the entry for `NC(=O)OCC(COC(N)=O)c1ccccc1` is “inactive”; for `CN1/C(=C\C(=O)COC(=O)Cn2nnc(-c3ccccc3)n2)C(C)(C)c2ccccc21` it is 3.98 µM (active).
Turning to `CNS(=O)(=O)c1ccccc1C(=N)c1ccccc1`, the activity, negative = inhibition was 9.68% [at 11.4 µM] (inactive).
